Results as given in PubChem BioAssay (EPA / NIEHS).
Values joined by “and” are separate entries in the source; they are usually repeats but may differ in a detail not shown here. Equal entries are not always repeated. Results filed as inconclusive are left out. Active and inactive are the calls of the source. Rule for the calls: active = hit-call score of the fitted dose curve at least 0.9, where 1 is the maximum; inconclusive = response in the unintended direction; inactive = score below 0.9.

Test: TOX21_p53_BLA_p2_viability: Viability Assessment in the Tox21 HCT-116 p53 Agonism Beta-lactamase Assay, Phase 2 (AID 2283591);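 note: compound exposure lasted 16 h at 37 °C; actives lower the ATP signal meaning cytotoxicity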
Method in brief: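 HCT116 p53-bla cells, 4000/well, dosed after 5 h plating (217-fold dilution of DMSO stocks) and incubated 16 h at 37C. Viability taken as cellular ATP by CellTiter-Glo luminescence after 30 min RT; signal loss marks cytotoxicity.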

| SMILES | outcome | AC50 |
| --- | --- | --- |
| COc1ccc(S(=O)(=O)Nc2nnc(CC(C)C)s2)cc1 | inactive | – |
| CO[C@H]1/C=C/O[C@@]2(C)Oc3c(C)c(O)c4c(O)c(c(/C=N/N5CCN(C6CCCC6)CC5)c(O)c4c3C2=O)NC(=O)/C(C)=C\C=C\[C@H](C)[C@H](O)[C@@H](C)[C@@H](O)[C@@H](C)[C@H](OC(C)=O)[C@@H]1C | – | 33.8 µM (active) |
| CCCN1C[C@H](CSC)C[C@@H]2c3cccc4[nH]cc(c34)C[C@H]21 | inactive | – |
| Cc1c(-c2ccccc2)oc2c(C(=O)OCCN3CCCCC3)cccc2c1=O | inactive | – |
| O=S(=O)(O)c1ccc(O)cc1 | inactive | – |
| CCCCCCCCC1CO1 (centres undefined) | inactive | – |
| Cc1ccc(O)c(O)c1 | – | 40.8 µM (active) |
| O=C(O)c1ccc(Cl)c(Cl)c1 | inactive | – |
| COc1cccc2c1[C@@H]1CN(CCCCn3c(=O)[nH]c4c(sc5ncc(-c6ccccc6)nc54)c3=O)C[C@@H]1CO2 | – | 39.8 µM (active) |
| CCC(C)[C@H]1O[C@]2(C=C[C@@H]1C)C[C@@H]1C[C@@H](C/C=C(\C)[C@@H](O[C@H]3C[C@H](OC)[C@@H](O[C@H]4C[C@H](OC)[C@H](NC(C)=O)[C@H](C)O4)[C@H](C)O3)[C@@H](C)/C=C/C=C3\CO[C@@H]4[C@H](O)C(C)=C[C@@H](C(=O)O1)[C@]34O)O2 (some centres undefined) | – | 13 µM (active) |
| COCC(=O)O[C@]1(CCN(C)CCCc2nc3ccccc3[nH]2)CCc2cc(F)ccc2[C@@H]1C(C)C | – | 13.1 µM (active) |
| CSc1ccc2c(c1)C(N1CCN(C)CC1)Cc1ccccc1S2 (centres undefined) | – | 36.3 µM (active) |
| CC(C)NCC1CCc2cc(CO)c([N+](=O)[O-])cc2N1 (centres undefined) | inactive | – |
| O=C1c2cccc(O)c2C(=O)c2c(O)cccc21 | inactive | – |
| CO[C@@]12[C@H](COC(N)=O)C3=C(C(=O)C(C)=C(N)C3=O)N1C[C@@H]1N[C@@H]12 | – | 33.2 µM (active) |
| C=C(Nc1ccc(OCC)cc1)Nc1ccc(OCC)cc1 | inactive | – |
| COc1cc2[nH]c(=O)[nH]c(=O)c2cc1OC | inactive | – |
| C[N+]1(CC2COC(c3ccccc3)(C3CCCCC3)O2)CCCCC1 (centres undefined) | inactive | – |
| C#C[C@]1(OC(C)=O)CC[C@H]2[C@@H]3CCC4=C/C(=N/O)CC[C@@H]4[C@H]3CC[C@@]21CC | – | 37.2 µM (active) |
| CO[Si](CCCNc1ccccc1)(OC)OC | inactive | – |

| SMILES | outcome | AC50 |
| --- | --- | --- |
| COc1cc(N)c(Cl)cc1C(=O)NC1CCN(CCCOc2ccc(F)cc2)CC1OC (centres undefined) | inactive | – |
| C(=C\c1ccccc1)/CN1CCN(C(c2ccccc2)c2ccccc2)CC1 | inactive | – |
| CCOc1ccc2nc3cc(N)ccc3c(N)c2c1 | inactive | – |
| CCCCC(=O)OCC(=O)[C@]1(O)Cc2c(O)c3c(c(O)c2[C@@H](O[C@H]2C[C@H](NC(=O)C(F)(F)F)[C@H](O)[C@H](C)O2)C1)C(=O)c1c(OC)cccc1C3=O | inactive | – |
| C=CCNC1=C2C[C@@H](C)C[C@H](OC)[C@H](O)[C@@H](C)/C=C(\C)[C@H](OC(N)=O)[C@@H](OC)/C=C\C=C(/C)C(=O)NC(=CC1=O)C2=O | inactive | – |
| CCCC(CCC)C(=O)OC1C[C@H]2CC[C@@H](C1)[N+]2(C)C (some centres undefined) | inactive | – |
| CC(=O)Oc1ccc(C2(c3ccc(OC(C)=O)cc3)C(=O)Nc3ccccc32)cc1 | – | 781 nM (active) and 543 nM (active) |
| CCCCCCCCCCCC[n+]1ccc2ccccc2c1 | – | 33.6 µM (active) |
| CO[C@H]1/C=C/O[C@@]2(C)Oc3c(C)c(O)c4c(O)c(cc(O)c4c3C2=O)NC(=O)/C(C)=C\C=C\[C@H](C)[C@H](O)[C@@H](C)[C@@H](O)[C@@H](C)[C@H](OC(C)=O)[C@@H]1C | inactive | – |
| Cc1c(C(=O)NN2CCCCC2)nn(-c2ccc(Cl)cc2Cl)c1-c1ccc(Cl)cc1 | – | 28.3 µM (active) |
| CCOC(=O)/C=C(C)/C=C/C=C(C)/C=C/c1c(C)cc(OC)c(C)c1C | inactive | – |
| CCOc1cc([N+](=O)[O-])c(OCC)cc1N1CCOCC1 | inactive | – |
| CCCCCCCCOc1ccccc1C(=O)Nc1ccc(C(=O)OCC[N+](C)(CC)CC)cc1 | – | 28.9 µM (active) |
| CCCCCCCCNC(C)C(O)c1ccc(SC(C)C)cc1 (centres undefined) | – | 22.4 µM (active) |
| Cc1ccc2c(Cl)cc(Cl)c(O)c2n1 | – | 7.81 µM (active) |
| CC1=C[C@H](O)CC(C)(C)[C@H]1/C=C/C(C)=C/C=C/C(C)=C/C=C/C=C(C)/C=C/C=C(C)/C=C/C1=C(C)C[C@@H](O)CC1(C)C | inactive | – |
| Cc1ccccn1 | inactive | – |
| Cc1cc(CC(C)CC(C)(C)C)n(O)c(=O)c1 (centres undefined) (tested in a mixture with another compound) | inactive | – |
| COc1cc(NC(C)CCCN)c2ncccc2c1 (centres undefined) | inactive | – |
